An excerpt weighted towards active compounds, which were near 3.6% of everything screened.
MazF activator: activators of E. coli MazEF toxin-antitoxin RNase. P0AE70. 350,000 tested, 0.32% active. FAM/BHQ RNA-DNA oligo cleavage fluorescence, 5 h. activation, % at 20 µM; in the data active = activation above about 50%
Target sequence (P0AE70 whole entry, looked up): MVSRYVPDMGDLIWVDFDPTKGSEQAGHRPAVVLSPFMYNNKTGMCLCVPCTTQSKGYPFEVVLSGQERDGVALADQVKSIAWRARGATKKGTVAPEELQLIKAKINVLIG
BoNT-F LC inh: inhibitors of Botulinum neurotoxin F light chain protease | Multiplex microsphere protease cleavage assay, flow cytometry | inhibition, % at 10 µM | 360,000 tested, 0.22% active | AID 588497; in the data active = inhibition above about 35%, passing the limit was not always enough; inconclusive = no clear call, values can overlap the other calls; note: plate controls were buffer without enzyme for full effect and enzyme alone for no effect
Anthrax LF inh2: anthrax lethal factor protease inhibition. P15917. multiplex microsphere protease cleavage assay, LF. inhibition, % at 10 µM. 360,000 tested, 0.12% active. AID 588501; note: plate controls were buffer without enzyme for full effect and enzyme alone for no effect
BoNT A protease: BoNT A light chain protease inhibition | multiplex microsphere protease substrate cleavage, flow cytometry | AID 588499 | inhibition, % at 10 µM | 360,000 tested, 0.17% active; note: plate controls were buffer without enzyme for full effect and enzyme alone for no effect
Autofluor counter: flagged as autofluorescent in microsphere protease counterscreen; compound autofluorescence counterscreen, microsphere flow cytometry; stronger effect = higher value; fluorescence intensity (no concentration beside the values); 360,000 tested, 3.1% active; AID 624483; in the data active = fluorescence intensity above about 16000; inconclusive = no clear call, values can overlap the other calls
The depositor's hits bear a star; ? = inconclusive; · = not tested or not shown. Cut-off read from the data, not from the text of the source, unless noted: active = inhibition above about 30%; inconclusive = no clear call, values can overlap the other calls; inactive = below that.

SMILES | MazF activator | BoNT-F LC inh | Anthrax LF inh2 | BoNT A protease | Autofluor counter
CC(C)C(NC(=O)COc1ccc2ccccc2c1)C(=O)N/N=C/C=C/c1ccccc1 (stereo not given) | -9 | -1 | 2 | -1 | 22567*
COc1cccc2c1C(=O)c1ccc3ccccc3c1C2=O | 6 | 28 | 28 | 34* | 2360
COc1ccc(-c2c3c(=O)n(C)c(=O)n(C)c3cn2-c2ccccc2)cc1 | 2 | -12 | -1 | 0 | 2852
Cn1ccnc1SCc1cc(=O)[nH]c2ccccc12 | 1 | -5 | -2 | 0 | 11368
Cc1ccc(NC(=O)c2nc[nH]c2C(=O)N(C)Cc2ccccc2)cc1 | 8 | -4 | -9 | 0 | 4140
CCCC(=O)Nc1ccc(OCC(=O)OC)cc1 | 3 | -30 | -1 | 0 | 3063
Cc1ccccc1-c1nc(CN2CCC(C(=O)NCc3cccnc3)CC2)c(C)o1 | -6 | -3 | -8 | ? | 22517*
CCC1(C)OC(c2ccccc2)=C/C(=C/C=C2C(=O)NC(=O)NC2=O)O1 (stereo not given) | 67* | -8 | -2 | -1 | 3468
CC(=NCCN1CCOCC1)c1c(O)n(Cc2ccccc2)c(=O)[nH]c1=O | -6 | 9 | -12 | 5 | 13970
CCCCOC(=O)Nc1nnc(COc2ccccc2)s1 | 5 | 0 | -4 | -2 | 16850*
COCCNC(=O)COC(=O)/C=C/c1cnc2ccccc2n1 | -2 | 9 | -9 | 8 | 17342*
CCOC(=O)CN(Cc1ccccc1)S(=O)(=O)c1ccc(NC(C)=O)cc1 | 0 | -4 | 0 | -4 | 21423*
COC(=O)[C@H](CCSC)NC(=O)[C@@H](Cc1cnc[nH]1)NC(=O)OCc1ccccc1 | 5 | -13 | 5 | 0 | 3857
Cc1ccc(C2=CC(c3ccc(N(C)C)cc3)n3nnnc3N2)cc1 (stereo not given) | 64* | 2 | -3 | 1 | 5364
CC(C)C(OC(=O)c1ccco1)C(=O)NC1CCCC1 (stereo not given) | -3 | 9 | -1 | 2 | 5241
Cc1onc(-c2ccccc2Cl)c1C(=O)Nc1ccc(S(=O)(=O)NCC2CCCO2)cc1 (stereo not given) | -6 | -3 | -4 | -1 | 7936
O=C(Oc1ccc2c(c1)OCO2)c1cc2c(s1)CCC2 | -2 | 54* | -1 | 2 | 3933
NC(=O)c1cccn1Cc1cccc(Cl)c1 | -1 | -10 | -1 | -1 | 10318
O=C(CN1CCc2ccccc2C1)N1CCN(S(=O)(=O)c2ccccc2)CC1 | 3 | -2 | -12 | 1 | ?
COc1cccc(-c2nnc(SCc3nc4ccccc4[nH]3)n2N)c1 | 3 | -10 | 0 | -2 | 2716
COc1ccc2nc(C)cc(Nc3ccc(C)cc3)c2c1 | 15 | ? | 8 | -2 | 3745
CC1=CC2=C(OC1N(C)C)c1cccc3cccc(c13)C2=O (stereo not given) | -186 | 10 | 23 | 15 | 21836*
N=c1c[n+](C2CCCCC2)[n-]o1 | 8 | -6 | 1 | -1 | 3232
Cc1ccc(-c2nc3ccc(Br)cn3c2Cc2ccsc2)cc1 | · | -20 | 10 | 19 | 5688
COc1cccc(C2=NOC(C(=O)NCc3ccc(F)cc3)C2)c1 (stereo not given) | -4 | -7 | -2 | -1 | 9856
SMILES | MazF activator | BoNT-F LC inh | Anthrax LF inh2 | BoNT A protease | Autofluor counter
C=CCn1c(SCc2csc(C)n2)nc2sc3c(c2c1=O)CCCCC3 | -1 | 3 | -6 | 2 | 21298*
COc1cccc(/C=N/NC(=O)CC2C(=O)NN=C2C)c1O (stereo not given) | -4 | -1 | -3 | 1 | 20430*
CCCNC(=O)C1(C)CCCN(C(=O)c2cccc(OC(F)(F)F)c2)C1 (stereo not given) | · | 4 | -2 | -1 | 3945
COc1ccc(NC(=O)N2CCn3c2nc2ccccc23)cc1 | -9 | 0 | -1 | 1 | 19709*
COc1c(F)c(F)c(C(=O)O)c(Nc2ccc(C)cc2)c1F | 1 | -5 | -1 | -5 | 22057*
COCCNC(=S)NNC(=O)c1ccco1 | 5 | -2 | -2 | -1 | 23531*
CC1CC(C)(C)N2C(=O)C3(Nc4ccccc4S3)c3cccc1c32 (stereo not given) | 3 | -2 | -3 | ? | 22846*
Cn1c(=S)n(CCC(=O)O)c2ccccc21 | 14 | -4 | 1 | -1 | 4560
O=C(CS(=O)c1ccc(C(F)(F)F)cc1[N+](=O)[O-])Oc1ccc(Cl)cc1 (stereo not given) | -4 | 0 | -7 | -1 | 22500*
COc1ccc(N2CCN(CC(=O)N3CCC(C)CC3)CC2)cc1 | 2 | -4 | -1 | -3 | 17583*
Cc1ccc2c(c1)-c1cc(C)nn1C(c1ccc3c(c1)OCO3)N2 (stereo not given) | 3 | 17 | ? | 2 | ?
O=C(c1cccc(Br)c1)c1cn(-c2ccccc2)nc1C(=O)c1ccccc1 | 5 | -15 | -7 | ? | 24853*
O=C(C[C@@H]1C/C=C\CCCC(=O)OC[C@@H](c2ccccc2)NC1=O)NCCO | 4 | -1 | 4 | 0 | 3409
COc1ccc(OCc2n[nH]c(=S)n2-c2ccc(C)cc2)cc1 | 5 | 1 | -2 | 1 | 2240
O=S1(=O)CC(N2CCN(CC3CC3)CC2)CN1Cc1cn(Cc2ccccc2C(F)(F)F)nn1 (stereo not given) | · | 1 | 3 | 0 | 5635
O=C(O)c1ccc(-c2ccc(/C=c3/sc4nc5ccccc5n4c3=O)o2)cc1Cl | -90 | ? | 133* | 32* | 7041
CC(C)C(=O)Nc1cccc(C(=O)Nc2ccccc2C(=O)O)c1 | 2 | -1 | -2 | 0 | 20875*
CCCNC(=O)CCCCn1c(=S)[nH]c2c([nH]c3ccc(OC)cc32)c1=O | 4 | -3 | 2 | -1 | 4144
COc1ccc(C2SCC(=O)Nc3c2c(C)nn3C2CCOC(C)(C)C2)cc1OC (stereo not given) | 8 | -2 | -3 | ? | 23587*
Cn1ccc2c(-c3ccc(C(N)=O)cc3)cc3c(c21)C1CCC3O1 (stereo not given) | · | -5 | -2 | -1 | 5374
CCc1nc2c(OCc3cc(Cl)cc(Cl)c3)cccn2c1N(C)C(=O)Nc1ccccc1OC | · | 2 | -9 | -1 | 4047
O=C(O)CCC(=O)N1CCc2cc(S(=O)(=O)NC3CCCc4ccccc43)ccc21 (stereo not given) | 7 | 6 | 0 | 0 | 11993
CN(C)CC(=O)c1ccc(-c2ccccc2)cc1 | 1 | 2 | 1 | 1 | 20222*
CC(C)Nc1cc(C(F)(F)F)nc(-c2ccccn2)n1 | 0 | -5 | -3 | -4 | 20659*
O=C(CCN1CCOCC1)c1ccccc1 | -1 | -10 | 0 | 0 | 6935
SMILES | MazF activator | BoNT-F LC inh | Anthrax LF inh2 | BoNT A protease | Autofluor counter
COc1cc(/C=C/C(=O)NCc2ccccn2)cc(OC)c1OC | 6 | -4 | 3 | 0 | 2528
Cc1c(-c2nc(N)nc(Nc3ccccc3F)n2)oc2ccccc12 | 3 | -3 | -4 | -3 | 24893*
Cc1nc(Nc2nc(CSc3nc4ccccc4[nH]3)cc(=O)[nH]2)nc2ccccc12 | -70 | 5 | 0 | 2 | 9543
O=C(Nc1ccc(Cl)cc1)N(Cc1cccnc1)Cc1ccco1 | -3 | -5 | -6 | -1 | 9511
CCC(=O)Nc1nc2ccc([N+](=O)[O-])cc2s1 | 0 | · | · | · | ·
CN(C)CCN1C(=O)C(O)=C(C(=O)c2cc3ccccc3o2)C1c1cccc(Br)c1 (stereo not given) | -14 | -6 | -3 | ? | 22182*
COc1ccc(NC(=O)COC(=O)C2CC(=O)N(c3ccc(C)cc3)C2)cc1 (stereo not given) | 4 | -9 | -10 | -5 | 3845
CCc1nc2c(OCc3ccc(C#N)cc3)cccn2c1N(C)C(=O)c1ccco1 | · | 5 | -4 | 0 | 3598

Compound activity: PubChem BioAssay, several laboratories
